Results published in PubChem BioAssay (EPA / NIEHS).
Calls of active or inactive are those of the source. How the source made its calls: active means hit-call score of the fitted dose curve at least 0.9, where 1 is the maximum; inactive means score below 0.9.

Legend:
[1] = read-out: TIMP metallopeptidase inhibitor 1 (TIMP1), TIMP1 (gene 7076); test: BSK_hDFCGF_TIMP1: BioMAP Diversity Plus: hDFCGF Assay for TIMP metallopeptidase inhibitor 1 (TIMP1) Biomarker Activity (AID 2283062); settings: primary human foreskin fibroblasts; actives raise or lower the signal
In short: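 Human skin fibroblasts (primary), hDFCGF system; compound exposure 24 h; TIMP-1 by ELISA; bidirectional fit vs DMSO negative control; overt cytotoxicity by SRB in parallel wells.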

[2] = read-out: Monokine induced gamma interferon (MIG), CXCL9 (gene 4283); test: BSK_hDFCGF_MIG: BioMAP Diversity Plus: hDFCGF Assay for Monokine induced gamma interferon (MIG) Biomarker Activity (AID 2283063); settings: primary human foreskin fibroblasts; actives raise or lower the signal
In short: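 Chemicals were added to primary human foreskin fibroblast cultures, which were sampled 24 h later. MIG levels were then quantified by ELISA and responses fitted in both directions relative to DMSO.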

[3] = read-out: Matrix Metallopeptidase 1 (MMP1), MMP1 (gene 4312); test: BSK_hDFCGF_MMP1: BioMAP Diversity Plus: hDFCGF Assay for Matrix Metallopeptidase 1 (MMP1) Biomarker Activity (AID 2283064); settings: primary human foreskin fibroblasts; actives raise or lower the signal
In short: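 Primary human foreskin fibroblasts exposed to chemicals for 24 h; MMP1 measured by ELISA. Cytotoxicity tracked by SRB staining in parallel cultures; bidirectional fit relative to DMSO.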

[4] = read-out: Vascular cell adhesion molecule 1 (VCAM1), VCAM1 (gene 7412); test: BSK_hDFCGF_VCAM1: BioMAP Diversity Plus: hDFCGF Assay for Vascular cell adhesion molecule 1 (VCAM1) Biomarker Activity (AID 2283065); settings: primary human foreskin fibroblasts; actives raise or lower the signal;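 on AC50: VCAM-1 protein level quantified by ELISA after 24 h chemical exposure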
In short: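 Human foreskin fibroblast primary cells, chemical exposure 24 h; VCAM-1 by ELISA; bidirectional fit, DMSO = negative control/baseline.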

[5] = read-out: Plasminogen activator inhibitor-1 (PAI1), SERPINE1 (gene 5054); test: BSK_hDFCGF_PAI1: BioMAP Diversity Plus: hDFCGF Assay for Plasminogen activator inhibitor-1 (PAI1) Biomarker Activity (AID 2283066); settings: primary human foreskin fibroblasts; actives raise or lower the signal
In short: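 PAI-1 levels, determined by ELISA, served as the endpoint in human foreskin fibroblast cultures exposed to compound for 24 h, with DMSO as baseline.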

[6] = read-out: Intercellular Adhesion Molecule 1 (ICAM1), ICAM1 (gene 3383); test: BSK_KF3CT_ICAM1: BioMAP Diversity Plus: KF3CT Assay for Intercellular Adhesion Molecule 1 (ICAM1) Biomarker Activity (AID 2283067); settings: primary human keratinocytes with fibroblasts; actives raise or lower the signal
In short: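 ICAM-1 levels are measured by ELISA 24 h after dosing a primary human co-culture of keratinocytes and foreskin fibroblasts. Activity in either direction is fitted relative to DMSO vehicle.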

[7] = read-out: Interferon-gamma inducible Protein 10 (IP10), CXCL10 (gene 3627); test: BSK_KF3CT_IP10: BioMAP Diversity Plus: KF3CT Assay for Interferon-gamma inducible Protein 10 (IP10) Biomarker Activity (AID 2283068); settings: primary human keratinocytes with fibroblasts; actives raise or lower the signal
In short: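 ELISA read-out of IP-10 after 24 h chemical dosing of human skin primary co-culture (keratinocytes, foreskin fibroblasts). Gain or loss of signal relative to DMSO, bidirectional curve fit.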

[8] = BSK_KF3CT_SRB: Viability Assessment in the BioMAP Diversity Plus: KF3CT Assay (AID 2283069); settings: primary human keratinocytes with fibroblasts;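 further: total protein by sulforhodamine B staining as a cytotoxicity measure; read 24 h after compound addition; fitted for both signal gain and loss against DMSO baseline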
In short: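 Human keratinocyte and foreskin fibroblast co-culture exposed to chemical for 24 h. Total protein measured in parallel cultures by 0.1% sulforhodamine B staining after 10% TCA fixation, read at 560 nm; bidirectional fit relative to DMSO.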

[9] = read-out: Interleukin-1 alpha (IL1a), IL1A (gene 3552); test: BSK_KF3CT_IL1a: BioMAP Diversity Plus: KF3CT Assay for Interleukin-1 alpha (IL1a) Biomarker Activity (AID 2283070); settings: primary human keratinocytes with fibroblasts; actives raise or lower the signal
In short: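 Primary human keratinocyte plus foreskin fibroblast co-culture, dosed and measured at 24 h in 96-well plates. IL-1a level quantified by ELISA; bidirectional fit relative to DMSO.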

[10] = read-out: TIMP metallopeptidase inhibitor 2 (TIMP2), TIMP2 (gene 7077); test: BSK_KF3CT_TIMP2: BioMAP Diversity Plus: KF3CT Assay for TIMP metallopeptidase inhibitor 2 (TIMP2) Biomarker Activity (AID 2283071); settings: primary human keratinocytes with fibroblasts; actives raise or lower the signal
In short: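 Keratinocyte–fibroblast co-culture, 24 h exposure; TIMP-2 ELISA, DMSO-normalised bidirectional fit. Parallel SRB (0.1%, TCA-fixed, 560 nm) total-protein staining gauges cytotoxicity.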

[11] = read-out: Transforming growth factor beta 1 (TGFb1), TGFB1 (gene 7040); test: BSK_KF3CT_TGFb1: BioMAP Diversity Plus: KF3CT Assay for Transforming growth factor beta 1 (TGFb1) Biomarker Activity (AID 2283072); settings: primary human keratinocytes with fibroblasts; actives raise or lower the signal
In short: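 Signal changes in either direction, relative to DMSO, define activity here. TGF-b1 is read by ELISA from a human keratinocyte-fibroblast co-culture 24 h post-dose.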

[12] = read-out: C-C motif chemokine 2 (Homo sapiens) (UniProt P13500); test: BSK_KF3CT_MCP1: BioMAP Diversity Plus: KF3CT Assay for Monocyte Chemoattractant Protein 1 (MCP1/CCL2) Biomarker Activity (AID 2283073); settings: primary human keratinocytes with fibroblasts; actives raise or lower the signal
In short: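 ELISA readout of MCP-1 after 24 h chemical dosing of a human skin primary co-culture of keratinocytes and foreskin fibroblasts. Activity was fitted in both directions against DMSO.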

[13] = read-out: Matrix Metallopeptidase 9 (MMP9), MMP9 (gene 4318); test: BSK_KF3CT_MMP9: BioMAP Diversity Plus: KF3CT Assay for Matrix Metallopeptidase 9 (MMP9) Biomarker Activity (AID 2283074); settings: primary human keratinocytes with fibroblasts; actives raise or lower the signal;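 on AC50: MMP9 protein level quantified by ELISA in the co-culture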
In short: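 Human keratinocyte and foreskin fibroblast co-culture exposed to chemicals for 24 h; MMP9 biomarker measured by ELISA, bidirectional fitting relative to DMSO; cytotoxicity tracked by SRB total protein staining in parallel cultures.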

[14] = read-out: urokinase plasminogen activator (uPA), PLAU (gene 5328); test: BSK_KF3CT_uPA: BioMAP Diversity Plus: KF3CT Assay for urokinase plasminogen activator (uPA) Biomarker Activity (AID 2283075); settings: primary human keratinocytes with fibroblasts; actives raise or lower the signal
In short: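 Primary human keratinocyte/foreskin fibroblast co-culture exposed to chemical; uPA measured by ELISA at 24 h. Bidirectional fit versus DMSO, with parallel SRB total-protein staining for cytotoxicity.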

[15] = read-out: CD40, CD40 (gene 958); test: BSK_LPS_CD40: BioMAP Diversity Plus: LPS Assay for CD40 Biomarker Activity (AID 2283076); settings: primary human HUVEC with PBMC; actives raise or lower the signal
In short: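 Cells were dosed, incubated 24 h, then assayed for CD40 by ELISA. Gain or loss of signal was analysed relative to DMSO controls. The culture paired human umbilical vein endothelium with peripheral blood mononuclear cells.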

[16] = read-out: E-selectin (Homo sapiens) (UniProt P16581); test: BSK_LPS_Eselectin: BioMAP Diversity Plus: LPS Assay for Eselectin Biomarker Activity (AID 2283077); settings: primary human HUVEC with PBMC; actives raise or lower the signal
In short: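 Primary human vascular co-culture (endothelium plus PBMC) was dosed with chemical, then E-selectin quantified by ELISA at 24 h. Endpoint values derive from bidirectional curve fitting relative to DMSO.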

[17] = read-out: Interleukin-8 (IL8), CXCL8 (gene 3576); test: BSK_LPS_IL8: BioMAP Diversity Plus: LPS Assay for Interleukin-8 (IL8) Biomarker Activity (AID 2283078); settings: primary human HUVEC with PBMC; actives raise or lower the signal
In short: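 Readout is IL-8 by ELISA, taken 24 h after compounds were added to LPS-stimulated endothelial/PBMC co-cultures. Both increases and decreases relative to DMSO control were scored through bidirectional fitting.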

[18] = BSK_LPS_SRB: Viability Assessment in the BioMAP Diversity Plus: LPS Assay (AID 2283079); settings: primary human HUVEC with PBMC;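 further: total protein by sulforhodamine B absorbance as a cytotoxicity measure; measured one day after compound addition; fitted in both directions against DMSO so loss or gain of signal counts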
In short: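 Readout is SRB absorbance at 560 nm (0.1% stain, TCA-fixed parallel cultures) as a total-protein cytotoxicity measure. Cells: primary human umbilical vein endothelium plus peripheral blood mononuclear cells, 24 h after chemical exposure; DMSO served as baseline.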

[19] = read-out: Interleukin-1 alpha (IL1a), IL1A (gene 3552); test: BSK_LPS_IL1a: BioMAP Diversity Plus: LPS Assay for Interleukin-1 alpha (IL1a) Biomarker Activity (AID 2283080); settings: primary human HUVEC with PBMC; actives raise or lower the signal
In short: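 ELISA read-out of IL-1 alpha from a human primary vascular co-culture (endothelium plus PBMC) under LPS, sampled 24 hours post-dosing. Activity was fitted in both directions relative to DMSO controls.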

[20] = read-out: Monocyte Chemoattractant Protein-1 (MCP1), CCL2 (gene 6347); test: BSK_LPS_MCP1: BioMAP Diversity Plus: LPS Assay for Monocyte Chemoattractant Protein-1 (MCP1) Biomarker Activity (AID 2283081); settings: primary human HUVEC with PBMC; actives raise or lower the signal;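 on AC50: secreted MCP-1 protein quantified by ELISA in culture supernatant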
In short: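 Human endothelial–PBMC co-cultures were dosed with chemical, then LPS-driven MCP-1 levels were quantified by ELISA at 24 h. Activity in either direction was fitted versus DMSO negative control.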

Measured: AC50

E-selectin (Homo sapiens), sequence (P16581 whole entry, looked up): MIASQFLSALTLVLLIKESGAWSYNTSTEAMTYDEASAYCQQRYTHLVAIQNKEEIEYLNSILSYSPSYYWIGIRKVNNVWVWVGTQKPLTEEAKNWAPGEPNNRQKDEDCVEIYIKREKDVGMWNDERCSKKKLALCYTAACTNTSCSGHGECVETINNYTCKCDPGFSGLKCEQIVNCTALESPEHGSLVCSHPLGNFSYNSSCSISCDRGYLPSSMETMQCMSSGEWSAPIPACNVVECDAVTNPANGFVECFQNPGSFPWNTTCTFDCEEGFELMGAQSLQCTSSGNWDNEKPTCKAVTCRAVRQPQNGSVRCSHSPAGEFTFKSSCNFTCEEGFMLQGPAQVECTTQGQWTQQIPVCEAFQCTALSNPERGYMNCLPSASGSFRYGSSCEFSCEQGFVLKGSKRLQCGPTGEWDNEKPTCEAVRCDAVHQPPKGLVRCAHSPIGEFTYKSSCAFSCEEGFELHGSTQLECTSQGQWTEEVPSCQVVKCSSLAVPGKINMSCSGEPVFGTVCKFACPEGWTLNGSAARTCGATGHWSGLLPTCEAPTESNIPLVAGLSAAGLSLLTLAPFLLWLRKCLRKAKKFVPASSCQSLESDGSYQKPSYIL

CCC(C)(C)C1CCC(O)CC1 (stereo not drawn)
active: [7] 32.8 µM
inactive: all other assays above

CCCCC(CC)COC(=O)CCCCC(=O)OCc1ccccc1 (stereo not drawn)
inactive: all assays above

CCCCCCCCCCCCCCCS(=O)(=O)Oc1ccccc1
inactive: all assays above

CC[C@H](c1ccc(O)cc1)[C@@H](CC)c1ccc(O)cc1
inactive: [1]
active: [2] 30.6 µM | [3] 31.2 µM | [5] 25 µM | [6] 32.9 µM | [7] 26.5 µM | [8] 32.5 µM | [9] 32 µM | [10] 31.6 µM | [11] 29.8 µM | [12] 32.7 µM | [13] 19.4 µM | [14] 35 µM | [15] 17.4 µM | [16] 33.8 µM | [17] 35.1 µM | [18] 31.5 µM | [19] 31.3 µM | [20] 33.8 µM

O=C(OCCOCCOC(=O)c1ccccc1)c1ccccc1
inactive: all assays above

Cc1oc(-c2ccccc2)nc1CCOc1ccc(C[C@H](Nc2ccccc2C(=O)c2ccccc2)C(=O)O)cc1
active: [1] 3.99 µM | [2] 6.07 µM | [3] 2.05 µM | [4] 3.61 µM | [5] 2.79 µM | [6] 7.43 µM | [7] 2.86 µM | [8] 4.3 µM | [9] 8.87 µM | [10] 9.85 µM | [11] 7.38 µM | [12] 5.22 µM | [13] 6.66 µM | [14] 7.7 µM | [15] 30.2 µM | [16] 30.8 µM | [17] 29.1 µM | [18] 20.6 µM | [19] 20 µM | [20] 16.1 µM

CCOC(=O)CC(O)(CC(=O)OCC)C(=O)OCC
inactive: all assays above

OC1CCCCC1
inactive: all assays above

CC(=O)NC1(c2cccc(F)c2)CCN(CC[C@@]2(c3ccc(Cl)c(Cl)c3)CN(c3ccccc3)C(=O)CO2)CC1
active: [1] 26.7 µM | [2] 31.8 µM | [3] 30.2 µM | [4] 27 µM | [5] 23.8 µM | [7] 25.3 µM | [8] 25.1 µM | [13] 25.8 µM | [14] 27 µM | [17] 4.23 µM | [18] 12.8 µM | [19] 24.9 µM | [20] 16.6 µM
inactive: [6] | [9] | [10] | [11] | [12] | [15] | [16]

OC1CCC(C2CCCCC2)CC1 (stereo not drawn)
not listed: [20]
inactive: all other assays above

N#C[C@@H]1CC(F)(F)CN1C(=O)CNC1CC2CCC(C1)N2c1ncccn1 (stereo partly drawn)
active: [15] 4.2 µM
inactive: all other assays above
